In PubChem BioAssay (EPA / NIEHS):
Calls of active or inactive are those of the source. The calls were made as follows: active = hit-call score of the fitted dose curve at least 0.9, where 1 is the maximum; inactive = score below 0.9.

test: CEETOX_H295R_11DCORT: CeeTox H295R High-throughput Steroidogenesis Assay for 11-Deoxycortisol (11DCORT) (AID 2283432); settings: actives raise or lower the signal;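 as to AC50: 11-deoxycortisol secreted into the medium measured by LC-MS/MS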
Experimental: CEETOX_H295R is a cell-based, multiplexed-readout assay that uses H295R, a human adrenal gland cell line, with measurements taken at 48 hours after chemical dosing in a 96-well plate.CEETOX_H295R_11DCORT is one of 23 assay component(s) measured or calculated from the CEETOX_H295R assay. It is designed to make measurements of hormone induction, a form of inducible reporter, as detected with absorbance signals by HPLC-MS-MS technology.Data from the assay component CEETOX_H295R_11DCORT was analyzed into 1 assay endpoint. This assay endpoint, CEETOX_H295R_11DCORT, was analyzed with bidirectional fitting relative to DMSO as the negative control and baseline of activity. Using a type of inducible reporter, gain or loss-of-signal activity using HPLC-MS-MS was used to understand synthesis of 11-Deoxycortisol in H295R cell line at 48hr of chemical exposure. To generalize the intended target to other relatable targets, this assay endpoint is annotated to the steroid hormone intended target family, where the subfamily is glucocorticoids.
Cell culture and media preparation procedures were conducted in accordance with OECD Test No. 456 guidelines, with minor modifications. H295R cells (ATCC CRL-2128) were expanded for 5 passages and frozen in batches in liquid nitrogen. Prior to the steroidogenesis assay, H295R cells were thawed and passed at least 4 times. The maximum passage was 10. Cells were maintained in a 1:1 mixture of DMEM/F12 supplemented with 5ml/L ITS+ Premix (BD Bioscience) and 12.5 ml/L Nu-Serum (BD Bioscience). After seeding cells into 96-well plates at 50-60% confluency, cells were allowed to adhere overnight. Prior to chemical testing, culture medium was replaced with 175 uL medium containing 10 uM forskolin to stimulate steroidogenesis for 48 hours. Following prestimulation, forskolin medium was replaced with medium containing test chemical solubilized in DMSO (ensuring a final concentration of 0.1% DMSO). Test chemicals were incubated for 48 hours, then the medium was removed and split into 2 vials containing approximately 75uL each, and stored at -80 C prior to hormone analysis. For steroid quantification, media samples were shipped to OpAns, LLC (Durham, NC) on dry ice, and samples were thawed to room temperature prior to liquid-liquid extraction. Steroid hormones were extracted from media samples using methyl tertbutyl ether (MTBE). An extra derivatization with dansyl chloride was included for estrogen (estrone and estradiol) detection only. Steroid hormones were separated by HPLC, eluted using a reverse phase C18 gradient with electrospray positive ionization, followed by quantification by tandem mass spectrometry (MS/MS). Data were acquired on a MassHunter Workstation Acquisition version B03.01 (Agilent Technologies, Inc.) and processed using MassHunter Quantitative Analysis for QQQ. Accuracy was determined for each hormone analyte from 3 standards to determine upper and lower limits of quantification (ULOQ and LLOQ, respectively) using a 7-point standard curve. Precision and accuracy of the extraction and quantification methods were calculated as the percent relative standard deviation (%RSD) of the spiked standards and percent spiked standard recovered, respectively. The goal was to achieve 100% accuracy (i.e., recover all spiked-in standard at quantification with minimal loss during run time) and good precision (i.e., have %RSD <15% to ensure reproducibility). Test medium was removed following chemical exposure, and cell viability was evaluated in the same wells by MTT. MTT procedures were as follows: after removal of test medium, 500 uL of 0.5 mg/ml of 3-[4,5-dimethylthiazol-2-y]2,5-diphenyltetrazoliumbromide solution was added to the cells. Following a 4-hour incubation at 37 C and 5% CO2 to allow formazan-crystal formation, the MTT solution was removed and blue formazan salt crystals were solubilized using 500uL anhydrous isopropanol with shaking for 20 minutes. […]

SMILES | outcome | AC50
Cc1cc(O)ccc1Cl | inactive | –
c1cc2ccc3cccc4ccc(c1)c2c34 | – | 26.5 µM (active)
CC#Cc1cc(C)nc(Nc2ccccc2)n1 | inactive | –
CCSC(=O)N(CC)C1CCCCC1 | inactive | –
C=CC(N)=O | inactive | –
Clc1ccc(C(c2ccccc2Cl)C(Cl)(Cl)Cl)cc1 (configuration not stated) | inactive | –
Cc1ccc(O)c(C)c1 | inactive | –
ClC1=C(Cl)[C@]2(Cl)[C@@H]3[C@H]4C[C@H]([C@@H]5O[C@H]45)[C@@H]3[C@@]1(Cl)C2(Cl)Cl | – | 7.42 µM (active)
NS(=O)(=O)C(F)(F)C(F)(F)C(F)(F)C(F)(F)C(F)(F)C(F)(F)C(F)(F)C(F)(F)F | inactive | –
Nc1ccc(-c2ccc(N)cc2)cc1 | – | 79.6 µM (active)
O=C(NC(=O)c1c(F)cccc1F)Nc1cc(Cl)c(OC(F)(F)C(F)F)c(Cl)c1 | inactive | –
C[C@]12CCC(=O)C=C1CC[C@@H]1[C@@H]2CC[C@@]2(C)[C@H]1CC[C@]2(C)O | – | 11 µM (active)
Cc1cccc(C)c1N | inactive | –
CCC(=O)O[C@H]1CC[C@H]2[C@@H]3CCC4=CC(=O)CC[C@]4(C)[C@H]3CC[C@]12C | – | 75.1 µM (active)
CC1=C2C[C@H]3[C@@H](CC=C4C[C@@H](O)CC[C@@]43C)[C@@H]2CC[C@]12O[C@@H]1C[C@H](C)CN[C@H]1[C@H]2C | inactive | –
CCOCCOC(C)=O | inactive | –
Oc1ccc(Cl)cc1Cl | inactive | –
